# Compound activity deposited in PubChem BioAssay by Broad Institute.
# Only a selection was taken, and hits are over-represented in it overall.
# Tgondii IFNg – inhibitors of Toxoplasma gondii growth with IFN-gamma. Toxoplasma gondii growth in IFN-gamma-treated host cells; active compounds read low. activity change, negative = inhibition, % (test concentration not listed). 69,000 compounds, 3.8% hits. AID 1259416; in the data active means activity change below about -70%, passing the limit was not always enough;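 further: host cells are HeLa cells infected with Toxoplasma gondii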
# * hit, by the source's call; i = inactive; ! = repeats disagree.
SMILES,Tgondii IFNg
O=c1[nH]c(SCc2c(Cl)cccc2Cl)nc2ccnn12,68
Cc1ccc(-c2nc(CCNC(=O)c3c(F)cccc3F)cs2)cc1,432
CN(C)C(=O)CNC(=O)c1ccn(-c2ccc3ccc(-c4cnn(C)c4)cn23)n1,16
C[C@@H]1CCCCO[C@H](CN(C)C(=O)CCCN(C)C)[C@@H](C)CN([C@H](C)CO)C(=O)c2cc(NC(=O)Nc3ccc4c(c3)OCO4)ccc2O1,261
O=C(CN1C(=O)CCc2cc(S(=O)(=O)N3CCOCC3)ccc21)Nc1cccc(-c2ccno2)c1,-13
C=CC[C@@H]1CC=C[C@@H](C)N1C(=O)CCn1nnc2ccccc21,36
CCN1c2cc(C)ccc2-n2cccc2C12CCN(C(=O)Nc1cc(C)cc(C)c1)CC2,-28
Cc1noc(C)c1CN1CC2(CCN(C(=O)N(C)C)C2)CC1=O (stereo not drawn),29
O=C1NC2(CCc3ccccc31)CCN(S(=O)(=O)c1ccc(F)cc1)C2 (stereo not drawn),7
Cc1ccc(-c2nc(-c3ccc(Br)o3)no2)cc1,i
COc1ccc(-c2noc(-c3c(O)c4ccccc4n(C)c3=O)n2)c(OC)c1,-5
COCC1c2c(cnn2C)CCN1C(=O)Cc1ccsc1 (stereo not drawn),48
Cc1cc(-c2cc(=O)n(CC(=O)Nc3ccc(F)cc3F)nc2-c2ccc(C)s2)on1,-5
O=S(=O)(NC1CCCC1)c1ccc(S(=O)(=O)NC2CCCc3ccccc32)cc1 (stereo not drawn),-52
COc1ccc2c(c1)OCC(Cc1ccc(OC)c(OC(C)=O)c1)C2=O (stereo not drawn),-84*
CC(=O)Nc1ccc(OC(=O)c2ccccc2O)cc1,8
O=C(c1cscn1)N1CCOC2(CCN(Cc3ccco3)CC2)C1,21
S=C(N/N=C1\CCCc2c1[nH]c1ccc(Br)cc21)Nc1ccccc1,-82*
C=CC[C@@H]1CC=C[C@@H](C)N1C(=O)Cn1[nH]c(=O)ccc1=O,6
COC(=O)c1cc(OC)c(OC)cc1NC(=O)Nc1ccc(OC)cc1OC,8
CN(c1ncccc1CNc1nc(Nc2ccc3c(c2)CC(=O)N3)ncc1C(F)(F)F)S(C)(=O)=O,-80*
Cc1ccccc1CCNC(=O)c1ccc(-c2nc(CN3CCN(c4ccccc4)CC3)c(C)o2)cc1,-71*
O=C(c1ccc(Cl)cc1Cl)N1CCOCC1,2
O=C1OCCN1/N=C/c1ccc([N+](=O)[O-])o1,-19
COc1ccc(-c2nnc(-c3nc(NCc4ccc(C)cc4)c4ccccc4n3)o2)cc1,-4
SMILES,Tgondii IFNg
CSc1ccc(C2c3[nH]c4ccccc4c3CCN2C(=O)c2ccccc2)cc1 (stereo not drawn),-88*
Cc1ccc(NC(=O)NCC(c2cccnc2)c2cn(C)c3ccccc23)cc1F (stereo not drawn),-15
CC(=O)N1CCO[C@@H]2CN(S(=O)(=O)c3ccc(F)cc3)CC[C@@H]2C1,-5
Cn1ncc(Cl)c1C1CCCCCN1 (stereo not drawn),-49
CCN1C(=O)CCC2C1CCN2C(=O)c1ccc2[nH]ccc2c1 (stereo not drawn),0
CCOc1ccccc1C(=O)Nc1ccc(-c2nc(Cn3cc(C)cn3)c(C)o2)cc1,-45
O=C(N/N=C/c1ccccc1O)c1ccccc1O,-83*
CN(C)c1ccc(C(=C2C=CC(=[N+](C)C)C=C2)c2ccc(N(C)C)cc2)cc1,-81*
COc1ccc(NC(=O)C2CCOCC2)cc1NC(=O)c1ccccc1,80
Cc1nc(-c2ccccc2)sc1CCNC(=O)c1ccc(Cl)cc1,i
Cc1cc(-c2ccc(N)nc2)cc(C2CCN(C(=O)c3ccc4c(c3)OCCO4)C2)n1 (stereo not drawn),2
C#C[C@]1(O)CCC2C3CCC4=CC(=O)CC[C@@H]4C3CC[C@@]21CC (stereo partly drawn),-36
Cc1cc(-c2cccc(CN3CCOCC3)c2)nc(-c2ccccc2O)n1,-22
Cc1cnc(N2CCC3C2CCC(=O)N3CC2CCOCC2)nc1 (stereo not drawn),7
CN(Cc1cnc2c(-c3ccccc3)cnn2c1)Cc1cccc2ncccc12,-48
O=C1CN2Cc3c(ccc(Cl)c3Cl)N=C2N1,-83*!
CN1C(=O)c2cc(NC(=O)c3cnccn3)ccc2OC[C@H]2O[C@@H](CC(=O)Nc3cc(F)ccc3F)CC[C@@H]21,1
COc1cccc(OCCc2nnc(N)s2)c1,19
CC1=C(C(=O)NCCCN2CCN(C)CC2)C2(CCN(S(=O)(=O)c3cccs3)CC2)OC1=O,31
COCCC(=O)c1c2c(NCc3cccnc3)ncnc2n2ccccc12,11
CS(=O)(=O)N1CCC[C@@H]1Cn1nc(-c2cccs2)ccc1=O,1
c1ccc(-c2nc3ccccc3nc2-c2cccc3ccccc23)cc1,27
Cc1ccc(C)n1CCN1CCN(C(=O)c2cccc(C(F)(F)F)c2)CC1,-50
COc1ccc2c(c1)O[C@H]1c3ccc(OC)cc3OC[C@@H]21,-21
CCn1c(C(=O)N2CCN(c3ncccn3)CC2)cc2cc(S(=O)(=O)N(C)C)ccc21,11
SMILES,Tgondii IFNg
N#Cc1ccc(CSc2nnc(-c3ccncc3)o2)cc1,3
Cc1nn(-c2ccccc2)c(Cl)c1C(=O)Oc1ccc(OCc2ccccc2)cc1,-97*
COc1ccc(-c2nc(C)c(-c3ccc(SCc4cc(C)ccc4C)nn3)s2)cc1,2
CC(C)NC(=O)c1cnc2n1CCN(c1cc(C(F)(F)F)ncn1)C2,-3
COc1cccc(CN(Cc2ccco2)C(c2nnnn2C(C)(C)C)C(C)C)c1 (stereo not drawn),1
CCc1c(C(=O)N2CCC3(CC2)CNC(=O)C3)[nH]c2ccccc12,4
O=C(NC1CCc2[nH]c(=O)ccc2C1)N1CCCC1 (stereo not drawn),9
O=C(O)c1ccc(-c2ccc3cc(O)c(C45CC6CC(CC(C6)C4)C5)cc3c2)cc1,-43
CN(C)C(=O)N1CCN(c2ccc3ccc(C(=O)NCCc4cccc(F)c4)cn23)CC1,29
CCOc1ccc(CC(=O)NCCc2sc(-c3ccc(F)cc3)nc2C)cc1,-93*
CNCC[C@H](Oc1cccc2ccccc12)c1cccs1,19
CN(C)C(=O)N1CCC2(CC1)CC(OCC1CCOCC1)CO2 (stereo not drawn),1
CCCCN(Cc1ccc(C(=O)NO)cc1)C(=O)Nc1ccccc1,-85*
O=C(Nc1sc(NC(=O)c2cccs2)nc1-c1cccs1)c1ccccc1,2
CN(Cc1cccc(Cl)c1)c1nc(-c2cccnc2)nc2c1cnn2C,-82*
Cc1cc(C)nc(SCc2ccc(C(=O)Nc3nccs3)cc2)n1,-88*
Cc1cccc2ncc(C(=O)N3CCC4(CCNC(=O)CC4)CC3)c(=O)n12,3
Cc1[nH]c(=O)[nH]c(=O)c1-c1ccc(C(C)N2CCCC2)cc1 (stereo not drawn),-1
CC(c1ccccn1)N(C)Cc1nc2ccccc2n1C(C)C (stereo not drawn),-20
Cc1ccc(-c2ccccc2NC(=O)CS(=O)CC(=O)Nc2ccc(C)c(Cl)c2)o1 (stereo not drawn),33
O=C(Nc1ccc(Br)cc1F)c1cccc(Br)c1,437
CCOC[C@H]1CCC[C@]12CN(C(=O)c1ccno1)CCO2,-27
CN(Cc1ccccc1)C(=O)c1cc2cccnc2n(Cc2ccccc2)c1=O,16
COC(=O)c1ccc(C(=O)OC)c(NC(=O)N2CCC3(CC2)Nc2cc(F)ccc2-n2cccc23)c1,64
O=C(Nc1cccnc1)c1cc(-c2cnc(N3CCCC3)nc2)cn1CC1CC1,-2
